Where “and” joins values, the source holds several entries; their conditions need not be identical. Equal values may be shown once. A structure can be active in one record and inactive in another. Calls of active or inactive are those of the source. Rule for the calls: active = hit-call score of the fitted dose curve at least 0.9, where 1 is the maximum; inactive = score below 0.9.
Test: CCTE_Shafer_MEA_dev_correlation_coefficient_mean: CCTE's Neural Network Formation Assay for Mean Correlation Coefficient, Shafer Lab (AID 2284093);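 for AC50: well mean pairwise spike train correlation integrated as AUC over recording days 5 to 12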
Method: CCTE_Shafer_MEA_dev assay is conducted using Axion Biosystems 48 well microelectrode array (MEA) plates and Maestro recording system. Each well of the MEA plate contains a grid of 16 microelectrodes embedded in the culture surface. Electrically active cells, such as neurons, can be cultured over the electrodes, and electrical activity in these cells can be recorded extracellularly. The spontaneous firing of neurons is captured from each electrode on a microsecond timescale providing both temporally and spatially precise data. […] The CCTE_Shafer_MEA_dev assay uses primary cultures of rat cortical neurons. Recordings are made on days post-plating 5, 7, 9 and 12. As these cultures mature over time, neural networks develop functional activity and form cohesive networks in which electrical activity can be highly coordinated. CCTE_Shafer_MEA_dev_correlation_coefficient_mean is 1 of 19 assay components of the CCTE_Shafer_MEA_dev assay. It measures the correlation coefficent of spikes (action potential firings) between every pair of electrodes in a well during a recording in a microelectrode array (MEA) using Axion Biosystems Maestro 768 channel amplifier with the AxIS adaptive spike detector. The pairwise correlations are averaged across active electrodes to report a well-mean value. To collapse across multiple recordings made on days post-plating 5, 7, 9 and 12, the trapezoidal area-under-the-curve of the component is calculated.Data from the assay component CCTE_Shafer_MEA_dev_correlation_coefficient_mean was analyzed into 1 assay endpoint. This assay endpoint, CCTE_Shafer_MEA_dev_correlation_coefficient_mean, was analyzed in the negative analysis fitting direction relative to DMSO as the negative control and baseline of activity. Using a type of functional reporter, gain or loss-of-signal activity can be used to understand electrical activity.
On the day prior to culture, each well was coated thoroughly with 150 uL of 0.05% polyethyleneimine (PEI, Sigma Cat P3143) in 50 mM HEPES (Sigma Cat H7523) at a pH of 8. The plate was incubated at 37C for one hour. PEI was rinsed out with 500 uL of sterile water three times. Plates were stored at 4C until the day of culture. This culture was plated at a seeding density of 1.5 x 10^5 cells/well on a 48-well MEA plate, prepared as described above. Cells were administered via a 25 uL media/laminin ([…]; Sigma Cat L2020-1MG) drop directly onto the microelectrode array, as adding the cells with the laminin results in better attachment than pre-coating with laminin. After 2 hours, an additional 475 uL of cortical media was added and the cells returned to the incubator. Exposure starts at day 0 of plating and is continued over twelve days of network development until the experiment is terminated. Cells are fed with fresh medium on DIV 5 and 9, following the recordings on those days. The entire volume of media in the well is exchanged and any vehicle or compound treatment is renewed. Complete details are found in OP-NHEERL/ISTD/SBB/TJS/2015-03-r0 (available on request, email shafer.tim@epa.gov). Measurement of the electrical activity is non-invasive, and recordings can be made from the same plate over multiple different days of the culture. In cortical neurons, this allows for the measurement of extracellular action potentials over the period during which networks form in the MEA plate.

Row | Structure (SMILES) | outcome | AC50
1 | CCC(C)(c1ccc(O)cc1)c1ccc(O)cc1 | inactive | –
2 | COc1ccc(O)c(C(C)(C)C)c1 | inactive | –
3 | Oc1ccc(C(c2ccc(O)cc2)(C(F)(F)F)C(F)(F)F)cc1 | inactive | –
4 | ClC1=C(Cl)[C@]2(Cl)[C@@H]3[C@@H]4C[C@@H]([C@H]5O[C@@H]45)[C@@H]3[C@@]1(Cl)C2(Cl)Cl | – | 23.6 µM (active)
5 | CCOP(=S)(OCC)SCSC(C)(C)C | – | 23.3 µM (active) and 24.2 µM (active)
6 | O=C(O)C(F)(F)C(F)(F)C(F)(F)C(F)(F)C(F)(F)F | inactive | –
7 | CO/C=C(/C(=O)OC)c1ccccc1COc1cccc(C(F)(F)F)n1 | – | 244 nM (active) and 459 nM (active)
8 | Clc1ccc(C(c2ccccc2Cl)C(Cl)(Cl)Cl)cc1 (stereo not drawn) | – | 0.199 µM (active)
9 | O=S(=O)(O)C(F)(F)C(F)(F)C(F)(F)C(F)(F)F | inactive | –
10 | ClC(Cl)=C(c1ccc(Cl)cc1)c1ccc(Cl)cc1 | – | 3.9 µM (active)
11 | c1cc2ccc3cccc4ccc(c1)c2c34 | inactive | –
12 | ClC1=C(Cl)[C@]2(Cl)[C@@H]3[C@H]4C[C@H]([C@@H]5O[C@H]45)[C@@H]3[C@@]1(Cl)C2(Cl)Cl | inactive | –
13 | NS(=O)(=O)C(F)(F)C(F)(F)C(F)(F)C(F)(F)C(F)(F)C(F)(F)C(F)(F)C(F)(F)F | inactive | 22.6 µM (active)
14 | O=S(=O)(O)C(F)(F)C(F)(F)C(F)(F)C(F)(F)C(F)(F)C(F)(F)F | inactive | –
15 | O=C(O)C(F)(F)C(F)(F)C(F)(F)C(F)(F)C(F)(F)C(F)(F)C(F)(F)C(F)(F)F | inactive | –
16 | C=CC(N)=O | inactive | –
17 | ClC1=C(Cl)[C@]2(Cl)[C@@H]3[C@@H](Cl)[C@H]4O[C@H]4[C@@H]3C1(Cl)C2(Cl)Cl | – | 27.5 µM (active)

Source: PubChem BioAssay (EPA / NIEHS)
